# Laboratory results reported in PubChem BioAssay (NCATS).
# Records with an inconclusive call do not appear. Where a call stands in place of a potency, no number is given. Values without a mark were called inactive. Calls of active or inactive are those of the source. Calls come from the whole dose curve; as a rule, active = well fitted inhibition curve with a large enough effect; inconclusive = small, poorly fitted or top-dose-only effect; inactive = flat fitted curve, though single readings scatter.
# Assay: P-glycoprotein substrates identified in KB-8-5-11 adenocarcinoma cell line, qHTS therapeutic library screen (AID 1346987); note: nearly all actives have a fitted effect of over 65% in size
# Conditions: KB-8-5-11 (P-gp overexpressing) viability, CellTiter-Glo, 72 h; series mostly up to 44.5 µM
# Text: The ATP-binding cassette transporters P-glycoprotein (P-gp) is known to limit brain penetration of many chemotherapy drugs. […] As such, we developed a high-throughput screen (HTS) to identify substrates of P-gp from a series of chemical libraries including the National Center for Advancing Translational Sciences Pharmaceutical Collection NPC, 2,816 compounds), testing a total of 10,804 compounds, most of which have known mechanisms of action. We used the CellTiter-Glo viability assay to test library compounds against the parental KB-3-1 human cervical adenocarcinoma cell line and the colchicine-selected sub-line KB-8-5-11 that over-expresses P-gp. KB-8-5-11 cells were also tested in the presence of a P-gp inhibitor (tariquidar) to assess reversability of transporter-mediated resistance. Of the tested compounds, a total of 90 P-gp substrates were identified including 55 newly identified P-gp substrates. Substrates were confirmed using an orthogonal killing assay against HEK-293 cells transfected with P-gp. As exemplars, we confirmed that […] (cyclin-dependent kinase inhibitor); AT9283, (Janus kinase 2/3 inhibitor); ispinesib (kinesin spindle protein inhibitor); gedatolisib (PKI-587, phosphoinositide 3-kinase/mammalian target of rampamycin inhibitor); GSK-690693 (AKT inhibitor); and KW-2478 (heat shock protein 90 inhibitor) were substrates , and direct ATPase stimulation was assessed. ABCG2 was also found to confer high levels of resistance to AT9283, GSK-690693 and gedatolisib, while ispinesib, AT7519 and KW-2478 were weaker substrates.
# The HeLa derivative cell line, KB-3-1, and its colchicine-selected, P-gp-overexpressing subline, KB-8-5-11 were maintained in DMEM with 10% FCS and Pen/Strep with glutamine at 37 degree C in 5% CO2. For KB-8-5-11 cells, colchicine was added to the medium at a concentration of 100 ng/mL. HEK-293 cells transfected with empty vector (pcDNA) or vector containing human ABCB1 (MDR-19) or ABCG2 (R-5) have been described previously (Robey, Lin, Qiu, Chan & Bates, 2011) and were maintained in EMEM supplemented with 10% FCS, Pen/Strep and glutamine with 2 mg/ml G418 to select for the expression of the transporter. Cultures were confirmed to be free of mycoplasma infection using the MycoAlert Mycoplasma Detection Kit (Lonza, Walkersville, MD). For the screen, assay medium was identical to culture medium except for KB-8-5-11 where colchicine was excluded from the medium.
# All cell lines were plated into 1536-well plates at 500 cells/well in 5 uL media. Compounds were then pinned in dose-response using a 1536-head pin tool (Kalypsis, San Diego, CA) and plates were incubated at 37 degree C in 5% CO2 for an additional 72 h. CellTiter-Glo reagent (Promega) was dispensed into the wells, incubated for 5 min and luminescence was read on a ViewLux instrument (Perkin-Elmer). Cytotoxic compounds were defined as those that yielded a curve class of -1.1, -1.2, -2.1, -2.2, -2.3, or -2.4, a maximum response of >50% and an AC50 of < 10 uM. Cherry-picked hits from screening analysis were tested with both the KB pair of cell lines, and the pcDNA (empty vector control) and MDR-19 (P-gp overexpressing) pair were tested, in the absence and presence of tariquidar.
Structure (SMILES),Potency,"activity change, negative = cytotoxicity"
C[C@H]1[C@@H](O)[C@H](O)C2[C@]3(C)C([C@@H](O)[C@H]4OC(=O)[C@@H]1[C@@]24C)[C@](C)(O)C=C[C@H]3O[C@@H]1O[C@H](CO)[C@@H](O)[C@H](O)[C@H]1O (stereo not given in full),inactive,
C=C1CC[C@@]2(OC1)O[C@H]1CC3[C@@H]4CC=C5C[C@H](O[C@H]6OC[C@@H](O)C(O)[C@@H]6O[C@@H]6O[C@@H](C)[C@H](O)[C@@H](O[C@@H]7O[C@H](CO)[C@@H](O)[C@H](O)[C@H]7O)[C@H]6O)C[C@@H](O)[C@]5(C)C4CC[C@]3(C)[C@H]1[C@@H]2C (stereo not given in full),,2.38% [at 9.29 µM]
Nc1ccc(-n2nc(C(F)(F)F)cc2C(F)(F)F)cc1,inactive,
COc1cc(C)c(C(=O)OC2C(C)OC(OC3CCC(C)C4C3C=C(C)C3/C(C)=C\CC/C(C)=C/C5(C)C=C(C(=O)O)C(C)CC56OC(=O)/C(=C(\O)C34C)C6=O)C(O)C2O)c(OC)c1 (stereo not given),,8.21% [at 9.29 µM]
C[C@H]1CC[C@H]2[C@@H](C=C[C@@](C)(O)[C@]2(C)C(=O)CCO)C1,inactive,
Cc1nc2cc(-c3cc(F)cc(C#N)c3)ccc2s1,inactive,
O=C(O)c1ccnc2cc(-c3nc4ccccc4n3CCN3CCCCC3)sc12,inactive,
CC1(CO)CCCC2(C)C3COC(=O)C3=CC(O)C12 (stereo not given),inactive,
C/C=C1\[C@H](O[C@@H]2O[C@H](CO)[C@@H](O)[C@H](O)[C@H]2O)OC=C(C(=O)O)[C@H]1CC(=O)OCCc1ccc(O)cc1,inactive,
C=C1CC[C@@H]2[C@](C)(CO)[C@H](O[C@@H]3O[C@H](CO)[C@@H](O)[C@H](O)[C@H]3O)CC[C@@]2(C)[C@@H]1C/C=C1/C(=O)OC[C@H]1O,inactive,
O=C(/C=C/c1ccc(O)c(O)c1)O[C@@H]1[C@@H](O)[C@H](OC2CCCCC2O)O[C@H](CO)[C@H]1O (stereo not given in full),inactive,
C=C(C)[C@@]1(O)C[C@@]2(C)C(=CC1=O)CC[C@@H](O)[C@@H]2C,inactive,
C=CCC/C=C/C#CCCCCCCCC[C@H]1C(=O)O[C@H](C)[C@@H]1O,inactive,
C=C1CC23CC1CCC2C12OC(=O)C(C)(C(O)C(O)C1O)C2C3C(=O)O (stereo not given),inactive,
Nc1ncnc2c1ncn2[C@H]1O[C@@H](C(=O)N2CCN(CC(=O)Nc3cccc4c3CNC4=O)CC2)[C@H](O)[C@@H]1O,inactive,
COc1ccc(CC(NC(C)=O)C(=O)O)cc1 (stereo not given),inactive,
Oc1ccc2c(-c3c(-c4ccccn4)nn4c3CCC4)ccnc2c1,inactive,
O=C(/C=C/c1ccc(O)cc1)OC[C@@]1(O)C=C[C@@H]2C(C(=O)O)=CO[C@@H](O[C@@H]3O[C@H](CO)[C@@H](O)[C@H](O)[C@H]3O)[C@@H]21,inactive,
COc1c2c(c(C)c3c1C(=O)OC3)OC1(C)CC(O)C34OC(OC)(CCC3(C)C1C2)OC4(C)CO (stereo not given),inactive,
O=C(NCC(=O)N1CCCC1)Nc1ccc2ccccc2c1,inactive,

Structure (SMILES),Potency,"activity change, negative = cytotoxicity"
COc1cccc(Cn2ncc3c4sc(S(C)=O)cc4n(C)c3c2=O)c1 (stereo not given),inactive,
C=C1C(=O)O[C@@H]2/C=C(\C)CC/C=C(\C(=O)O[C@@H]3O[C@H](CO)[C@@H](O)[C@H](O)[C@H]3O)CC[C@@H]12,inactive,
COc1cc(/C=C/C(=O)OC[C@H]2O[C@@H](OC3CC(C)=C(C(=O)O)C(C)(C)C3)[C@H](O)[C@@H](O)[C@@H]2O)cc(OC)c1O (stereo not given in full),inactive,
CCCSc1nc(NC2CC2c2ccc(F)c(F)c2)c2nnn(C3CC(OCCO)C(O)C3O)c2n1 (stereo not given),inactive,
CC1(C)CCCC2(C)c3c4c(c(=O)oc(=O)c3=CCC12)=CCC1C(C)(C)CCCC41C (stereo not given),inactive,
CCc1nnc(NS(=O)(=O)c2ccc(NC(=S)NC(=O)/C=C/c3ccc(F)cc3)cc2)s1,inactive,
C[C@@H]1O[C@@H](O[C@H]2[C@H](OC(=O)[C@]34CCC(C)(C)C[C@H]3C3=CCC5[C@@]6(C)C[C@@H](O)[C@@H](O[C@@H]7O[C@H](CO)[C@@H](O)[C@H](O)[C@H]7O)[C@@](C)(CO)C6[C@H](O)C[C@@]5(C)[C@]3(C)CC4)OC[C@H](O)[C@@H]2O)[C@H](O)[C@H](O[C@@H]2OC[C@](O)(CO)[C@H]2O)[C@H]1O[C@@H]1OC[C@@H](O)[C@H](O[C@H]2O[C@H](C)[C@@H](O)[C@H](O)[C@@H]2O)[C@H]1O (stereo not given in full),,2.77% [at 9.29 µM]
COc1c(C)c(OCC=C(C)C)cc2c1COC2=O,inactive,
C=C1CCC2C(C)(C(=O)O)CCCC2(C)C1CC/C(C)=C\CO (stereo not given),inactive,
N#CN1CCC[C@@H](n2nc(-c3ccc(Oc4ccc(F)cc4F)cc3)c(C(N)=O)c2N)C1,inactive,
CC1=C(CC/C(C)=C/C(=O)O)[C@@]2(C)CCCC(C)(C)C2CC1=O (stereo not given in full),inactive,
Nc1nc2c(nc(Sc3ccc(Cl)cc3)n2[C@@H]2O[C@@H]3COP(=O)(O)O[C@H]3[C@H]2O)c(=O)[nH]1,inactive,
CC(=O)c1[nH]cc(CCC(=O)O)c1CC(=O)O,inactive,
CC1(C)C[C@H](O)C[C@@]2(C)[C@H]1[C@H](O)C=C1COC(=O)[C@@]12O,inactive,
C=C1CCC2C(C)(C)CC(=O)CC2(C)C1CCC(C)CCO (stereo not given),inactive,
Cc1ccc(Nc2nnc(-c3ccc([N+](=O)[O-])cc3)o2)cc1Cl,inactive,
Cc1c(-c2ccc3c(c2)OCO3)oc2ccc(C(O)C(C)O)cc12 (stereo not given),inactive,
CC(C)(O)C1OC1C1=CC(=O)C2(C)OC2C1O (stereo not given),inactive,
O=C(OC[C@H]1O[C@H](O[C@H]2CO[C@H](CO)[C@@H](O)[C@@H]2O)[C@H](O)[C@@H](O)[C@H]1O)c1ccccc1,inactive,
COc1cc(-c2ccc(O)cc2)c(OC)c(O)c1C1=CC(=O)OC1CC(=O)O (stereo not given),inactive,
